Measurements published in PubChem BioAssay AID1159580 (chemical genetic matrix, 2015).
“And” between values parts separate entries of the source, which are not always exact repeats. Identical values can stand only once. Screen size: about 5,500 compounds; about 2,000 (36%) were called active. Roughly 18% stayed inconclusive and do not appear here. Cut-off read from the data, not from the text of the source: active = normalized growth mostly below about 0.91 (no sharp cut-off); inconclusive = no clear call, values can overlap the other calls; inactive = mostly above about 0.92. The list shows a part of the results.

Test: chemical genetic growth profiling, strain panel (AID 1159580);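 note: tested at 20 µM; growth read once vehicle control cultures reached saturation at 30 °C; 1 = growth at the plate median or of vehicle wells; lower values mean less growth of the strain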
Conditions: S. cerevisiae deletion strains, growth OD

Measured: normalized growth

Cn1c(=O)c2[nH]cnc2n(C)c1=O
inactive: locus YAL013W, strain DEP1, active compounds read low 0.996 | locus YAL021C, strain ccr4, active compounds read low 1.03 | locus YAL026C, strain drs2, active compounds read low 1.03 | locus YAL030W, strain snc1, active compounds read low 1.02 | locus YAL040C, strain CLN3, active compounds read low 0.999 | locus YBL061C, strain skt5, active compounds read low 1.02 | locus YBR009C, strain hhf1, active compounds read low 1 | locus YBR021W, strain FUR4, active compounds read low 0.968 | locus YBR023C, strain chs3, active compounds read low 1.04 | locus YBR171W, strain sec66, active compounds read low 1.04 | locus YBR229C, strain ROT2, active compounds read low 0.983 | locus YBR231C, strain swc5, active compounds read low 1.02 | locus YBR279W, strain paf1, active compounds read low 1.02 | locus YCL011C, strain gbp2, active compounds read low 1.02 | locus YCL016C, strain dcc1, active compounds read low 1.04 | locus YCL029C, strain bik1, active compounds read low 0.966 | locus YCL061C, strain MRC1 (second series), active compounds read low 1 | locus YCL069W, strain vba3, active compounds read low 1 | locus YCR088W, strain abp1, active compounds read low 1.02 | locus YDL005C, strain med2, active compounds read low 1.02 | locus YDL035C, strain GPR1, active compounds read low 0.996 | locus YDL040C, strain nat1, active compounds read low 1.02 | locus YDL074C, strain BRE1, active compounds read low 1.02 | locus YDL101C, strain DUN1, active compounds read low 0.985 | locus YDL134C, strain PPH21, active compounds read low 0.985 | locus YDL185W, strain tfp1, active compounds read low 0.979 | locus YDL192W, strain arf1, active compounds read low 0.964 | locus YDR001C, strain nth1, active compounds read low 1.01 | locus YDR069C, strain doa4, active compounds read low 1.02 | locus YDR101C, strain arx1, active compounds read low 0.975 | locus YDR137W, strain rgp1, active compounds read low 1.04 | locus YDR150W, strain NUM1, active compounds read low 0.99 | locus YDR159W, strain sac3, active compounds read low 0.982 | locus YDR162C, strain NBP2, active compounds read low 1.01 | locus YDR195W, strain ref2 1.01 | locus YDR297W, strain sur2, active compounds read low 1.03 | locus YDR318W, strain mcm21, active compounds read low 0.976 | locus YDR334W, strain swr1, active compounds read low 1.02 | locus YDR335W, strain msn5, active compounds read low 1.04 | locus YDR388W, active compounds read low 0.975 | locus YDR392W, strain spt3, active compounds read low 1.05 | locus YDR502C, strain sam2, active compounds read low 1 | locus YEL003W, strain gim4, active compounds read low 0.997 | locus YEL037C, strain rad23, active compounds read low 1.02 | locus YEL061C, strain CIN8 (second series), active compounds read low 1.02 | locus YEL061C, strain CIN8, active compounds read low 0.989 | locus YER002W, strain NOP16, active compounds read low 0.993 | locus YER015W, strain faa2, active compounds read low 1.02 | locus YER016W, strain bim1, active compounds read low 1.02 | locus YER110C, active compounds read low 0.978 | locus YER111C, strain swi4, active compounds read low 1 | locus YER155C, strain BEM2 (second series), active compounds read low 1.02 | locus YER155C, strain BEM2, active compounds read low 0.992 | locus YER167W, strain BCK2, active compounds read low 0.988 | locus YFR010W, strain ubp6, active compounds read low 0.99 | locus YGL078C, strain dbp3, active compounds read low 0.987 | locus YGL086W, strain mad1, active compounds read low 0.989 | locus YGL167C, strain pmr1, active compounds read low 1.02 | locus YGL173C, strain kem1, active compounds read low 1.02 | locus YGL227W, strain vid30, active compounds read low 1.01 | locus YGL240W, strain doc1, active compounds read low 1.02 | locus YGL248W, strain PDE1, active compounds read low 0.99 | locus YGL253W, strain hxk2, active compounds read low 1.03 | locus YGR078C, strain PAC10, active compounds read low 0.992 | locus YGR135W, strain pre9, active compounds read low 0.976 | locus YGR229C, strain SMI1, active compounds read low 1.03 | locus YGR252W, strain gcn5, active compounds read low 1.05 | locus YHR013C, strain ard1, active compounds read low 1.05 | locus YHR027C, strain rpn1, active compounds read low 1.02 | locus YHR030C, strain SLT2, active compounds read low 0.984 and 0.992 | locus YHR079C, strain IRE1 (second series), active compounds read low 0.965 | locus YHR079C, strain IRE1, active compounds read low 0.988 | locus YHR094C, strain hxt1, active compounds read low 0.985 | locus YHR129C, strain ARP1, active compounds read low 0.995 | locus YHR142W, strain chs7, active compounds read low 1.05 | locus YHR200W, strain rpn10, active compounds read low 0.979 | locus YIL066C, strain RNR3, active compounds read low 0.989 | locus YIL073C, strain SPO22, active compounds read low 0.94 | locus YIL125W, strain kgd1, active compounds read low 0.983 | locus YIR030C, strain dcg1, active compounds read low 0.97 | locus YJL092W, strain hpr5, active compounds read low 1.01 | locus YJL095W, strain BCK1 (second series), active compounds read low 1.03 | locus YJL095W, strain BCK1, active compounds read low 1.01 and 0.99 | locus YJL115W, strain asf1, active compounds read low 1.03 | locus YJL129C, strain trk1, active compounds read low 1.04 | locus YJL134W, strain LCB3, active compounds read low 0.989 | locus YJL154C, strain vps35, active compounds read low 1.01 | locus YJL164C, strain tpk1, active compounds read low 1.01 | locus YJL166W, strain qcr8, active compounds read low 1.02 | locus YJL168C, strain set2, active compounds read low 0.978 | locus YJL187C, strain SWE1 (second series), active compounds read low 0.984 | locus YJL187C, strain SWE1, active compounds read low 1 | locus YJR043C, strain POL32, active compounds read low 0.997
